Shown are actives, neighbours in structure and some others; about 21% of the full set was active somewhere.
Pf growth 96h – Primary qHTS for delayed death inhibitors of the malarial parasite plastid, 96 hour incubation | Potency, µM (titrated, usually from 28.7 µM), without a hit: at the highest dose activity change, negative = inhibition, usual class: inhibitors | P. falciparum luciferase reporter growth, 96 h | AID 504834, 2011 | actives 6.9% (n = 320,000); further: potency means the concentration at half of the fitted maximal effect; on the % scale 0 is the no-effect control and ±100 the full control effect
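Readout is luminescence from an integrated firefly luciferase in P. falciparum. Red cells, 2% hematocrit and 0.05% parasitemia final, were cultured with compound through two parasite generations (96 hours) at 37 C, 5% CO2.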
Shiga inhibitor – A qHTS for Small Molecule Inhibitors of Shiga Toxin | AID 2315, 2010 | Vero cells, Shiga toxin protein synthesis inhibition reporter | actives 9.2% (n = 290,000) | inhibition, % at 38.7 µM; in the data active means inhibition mostly above about 28%, no sharp cut-off; inactive means mostly below about 43%; further: 0% is about no effect
HCMV inh – qHTS Assay for inhibitors of the human cytomegalovirus (HCMV); HFF cells, HCMV-luciferase reporter, 72 h; hits give low values; activity change, negative = inhibition, % at 57.5 µM; actives 4.5% (n = 410,000); AID 1259415, 2018; in the data active means activity change below about -60%; inconclusive means no clear call, values can overlap the other calls; inactive means above about -39%; further: on the % scale 0 is the no-effect control and ±100 the full control effect
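Two-dose cell screen: HFF monolayers treated with compounds and infected with luciferase-expressing HCMV at 1 PFU/cell, 72 h at 37C, then lysed for luciferase measurement.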
HCV inh – qHTS Assay for Inhibitors of Hepatitis C Virus (HCV). Potency, µM (series often up to 41.8 µM), without a hit: at the top dose activity change, negative = inhibition, usual class: inhibitors. Huh7.5.1 HCVcc-Cre infection, luciferase reporter, 44 h. actives 3.4% (n = 340,000); further: potency means the concentration at half of the fitted maximal effect; on the % scale 0 is the no-effect control and ±100 the full control effect
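Cells seeded at 1,000/well and cultured 4 h, then compounds added followed by HCVcc-Cre virus (~0.5 moi). After 44 h further culture, luciferase substrate was added, plates held 15 min at room temperature, and luminescence read for 15 sec.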
CHX counter – Cycloheximide Counterscreen for Small Molecule Inhibitors of Shiga Toxin; cell reporter, cycloheximide protein synthesis inhibition counterscreen; max response, %; actives 12% (n = 300,000); AID 2314, 2010; in the data active means max response mostly above about 13%, no sharp cut-off; inactive means mostly below about 14%; further: read at 38.3 µM for the half of the compounds with a filed dose; 0% is about no effect
Pf growth 48h – Primary qHTS for delayed death inhibitors of the malarial parasite plastid, 48 hour incubation; actives 5.9% (n = 310,000); Potency, µM (series often up to 28.7 µM), for the others: at the top dose activity change, negative = inhibition, most hits filed as inhibitors; P. falciparum luciferase growth in erythrocytes, 48 h; further: potency means the concentration at half of the fitted maximal effect; on the % scale 0 is the no-effect control and ±100 the full control effect
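Cell-based growth assay: transgenic P. falciparum expressing firefly luciferase, cultured in red cells within RPMI 1640 containing 0.5% w/v Albumax, 24 mM bicarbonate and gentamycin. A drop in luciferase activity indicates inhibition.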
An asterisk follows results filed as active; i = inactive; ? = inconclusive; · = no result given; + = active, no number; ! = repeats disagree; [ ] = another dose, or the depositor's remark. Unless noted, the call rests on the fitted dose curve; in most records, active means well fitted inhibition curve with a large enough effect; inconclusive means small, poorly fitted or top-dose-only effect, or another doubt; inactive means no such curve, though single readings can be large or run the other way.

SMILES | Pf growth 96h | Shiga inhibitor | HCMV inh | HCV inh | CHX counter | Pf growth 48h
CS(=O)(=O)N1CCc2cc(S(=O)(=O)Nc3ccc4c(c3)OCCO4)ccc21 | -4% | -5 | -84* | ? | 1 | -20%
C=C(C)COc1ccc2c(C)c(CCC(=O)N3C[C@H]4C[C@@H](C3)c3cccc(=O)n3C4)c(=O)oc2c1 | 2.6µM* | -5 | ? | 10% | -1 | ?
CC(=O)Nc1ccc(S(=O)(=O)N2CCN(CCN3CCOCC3)CC2)cc1Cl | 15% | -4 | 22 | 15% | -4 | 2.1µM*
Cn1cccc1-c1cc(C(=O)N/N=C/c2cccc(O)c2)[nH]n1 | ? | 56* | -25 | -20% | 30* | 22%
CCOC(=O)c1cnc(NCc2ccccc2OC)c2ccccc12 | · | · | -24 | · | · | ·
Cc1ccc(C)n1C1C(=O)N(C)c2ccccc21 (stereo not drawn) | · | · | 0 | · | · | ·
COc1cccc(-c2nnc(SCC(=O)N3CCCc4ccccc43)o2)c1 | 17% | 19* | ? | 0% | 10 | -27%
CCn1c2ccccc2c2cc(NC(=O)COC(=O)c3ccc(O)cc3)ccc21 | 24% | · | -12 | ? | · | 0%
CN(C(=O)COC(=O)Cn1cnc2ccccc21)C1CCCCC1 | · | · | -94* | 7% | · | ·
O=C(CCCCCC(=O)N(CCO)CCO)N(CCO)CCO | · | -3 | -39 | 0% | -1 | 13µM*
CCCCn1c(N)c(N(CC(C)C)C(=O)c2ccc3c(c2)NC(=O)C(C)S3)c(=O)[nH]c1=O (stereo not drawn) | -17% | -4 | -24 | 3% | -1 | 58%
CC(C)c1nc(SCC(=O)N2CCCC2)c2ccccc2n1 | 13% | -27 | -78* | ? | -6 | -21%
Brc1cccc(CNc2nc3ccccc3n2CCN2CCCCC2)c1 | 12µM* | -3 | ? | ? | -1 | ?
Fc1ccc2nc(C3CCN(Cc4nc(CC5CC5)no4)CC3)[nH]c2c1 | 22% | 8 | 44 | -8% | 15* | ?
CC(NC(=O)c1ccccc1F)c1nnc(SCC(=O)NC2CCCC2)n1C (stereo not drawn) | 19% | -7 | -64* | 8% | -6 | 8%
O=[N+]([O-])c1cccc(/C=N/Nc2nc(NCc3ccccc3)nc(N3CCOCC3)n2)c1O | ? | 5 | -26 | -26% | 18 | 6.6µM*
COc1ccc2[nH]cc(/C=C/C(=O)c3ccccc3)c2c1 | 390% | 131* | 3 | 10µM* | 105* | 375%
COc1ccc(NC(=O)COC(=O)C2COc3ccccc3O2)cc1OC (stereo not drawn) | · | · | -10 | · | · | ·
O=C(NCc1ccccc1)C(=O)Nc1nc(C23CC4CC(CC(C4)C2)C3)cs1 | -29% | -3 | 5 | ? | -2 | ?
CCN(/N=C/c1ccc(Cl)cc1)c1cc(=O)n(C)c(=O)[nH]1 | ? | + | -17 | 3% | 34* | 1%
c1ccc(-n2cnc3cc(NCc4ccncc4)ccc32)cc1 | ? | 91* | 52 | -9% | 27* | ?
O=C(Nc1nnc(S(=O)(=O)N2CCCc3ccccc32)s1)c1ccccc1Br | · | · | -6 | · | · | ·
COc1ccc(C2(CNC(=O)/C=C\c3ccco3)CCCC2)cc1OC | ? | 13 | -11 | -28% | 11 | 12µM*
COc1ccc(NC(=O)CN(C)C(=O)c2csc3c2CCCC3)cc1 | 23% | · | -5 | -10% | · | -1%
Cc1cccc(NC(=O)Nc2ccccn2)c1C | 79% | 47 | -18 | -12% | 11 | 89%
SMILES | Pf growth 96h | Shiga inhibitor | HCMV inh | HCV inh | CHX counter | Pf growth 48h
COc1cc(/C=N/NC(=O)c2cc(C34CC5CC(CC(C5)C3)C4)[nH]n2)ccc1O | 12µM* | 6 | 48 | 9% | 2 | ?
COC(=O)[C@@]1(Cc2ccc(F)cc2)[C@H]2c3cc(C(=O)N4CCCC4)n(CCc4c[nH]c5ccc(OC)cc45)c3C[C@H]2CN1C(=O)c1ccccc1 | 1µM* | -15 | 0 | -3%[8.37 µM] | -2 | ?
C[C@@H]1CCCCO[C@H](CN(C)S(=O)(=O)c2cccs2)[C@@H](C)CN([C@H](C)CO)C(=O)c2cc(NC(=O)C3CCCCC3)ccc2O1 | · | · | -10 | · | · | ·
Cc1cccc(-n2c(/C=C/c3c[nH]c4ccccc34)nc3ccccc3c2=O)c1 | · | · | -4 | · | · | ·
COc1ccc(-c2sc(NC(C)=O)nc2-c2ccccc2)cc1 | 33% | -5 | 12 | ? | -3 | 21%
Cc1cc(C)nc(CCNC(=O)c2cc(COc3c(C)cccc3C)on2)n1 | 0% | -18 | 30 | ? | 16* | -4%
Cc1cccc(C)c1NC(=O)c1c(O)c2ccccc2[nH]c1=O | 15% | -6 | 1 | ? | -2 | -11%
Cc1ccc(NC(=O)Cc2nc(CN(C)CC(=O)Nc3ccc(C)cc3)cs2)cc1 | ? | · | -5 | ? | · | 13µM*
O=C(/C=C/c1ccco1)N1CCN(S(=O)(=O)/C=C/c2ccccc2)CC1 | ? | 49 | 1 | ? | 30* | ?
CC(C)NCCOCCSc1ccc(Cl)cc1 | ? | -7 | -26 | -26% | -3 | -7%
O=c1c2ccccc2nc2c3ccccc3c(NCc3ccco3)nn12 | -7% | 35 | 9 | ? | 17 | ·
Cc1cc(C(F)F)n2nc(C(=O)Nc3c(F)cc(F)cc3Br)nc2n1 | · | -6 | -4 | 10% | -3 | 31%
S=C1NC[C@H](c2ccccc2)N1CCCCC1CCCCC1 | 6.6µM* | -9 | 2 | 1% | -5 | 12µM*
COc1ccccc1NS(=O)(=O)c1cccc(C(=O)OCc2nc3ccccc3s2)c1 | 59% | 76* | 51 | 33% | 49* | 43%
CNC(=O)CN(c1cc(OCCOC)c(Cl)cc1Cl)S(=O)(=O)c1ccc(OC)cc1 | -36% | -16 | 14 | -7% | -6 | i
Cc1cc(N2CCN(C)CC2)nc2ccc(NC(=S)N3CCN(c4ccc(Cl)cc4)CC3)cc12 | 82% | -2 | ? | ? | -2 | 13µM*
Cc1ccc(SCc2nc(-c3ccc(C(=O)Nc4cc(C)ccc4C)cc3)oc2C)cc1 | · | · | -7 | · | · | ·
O=C(Nc1nnc(C2CC2)s1)C1CCCCC1 | 24% | · | 0 | 8% | · | 75%
O=C(CNC(=O)C12CC3CC(CC(C3)C1)C2)OCc1ccc(F)cc1Cl | -12% | · | -5 | -1% | · | 1%
CN(Cc1nccn1C)C(=O)CC1C(=O)NCCN1CC(c1ccccc1)c1ccccc1 (stereo not drawn) | -10% | -17 | 16 | 8% | -3 | ?
Cc1ccccc1CSCc1nc(N)nc(Nc2ccccc2C)n1 | -18% | 85* | -13 | -19% | 49* | 21%
COc1ccc(C)cc1NS(=O)(=O)c1ccc2c(c1)CCCN2C(C)=O | · | · | 14 | · | · | ·

Source: PubChem BioAssay (National Center for Advancing Translational Sciences (NCATS))
